The values below come from PubChem BioAssay.

The nature of assay [1]: antimalarial activity against Dd2 strain (AID 2302;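 active means growth inhibition above 50% at the single 2 µM test dose, taken to imply half-maximal potency below 2 µM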;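 further: 0% = DMSO untreated growth and 100% = chloroquine plus artemisinin killed control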). The conditions noted are these: P. falciparum Dd2 in RBCs, LDH growth readout, 72 h; at 2 µM; stronger effect = higher value.
A short description of assay [2]: human hepatoma cell viability loss – ATP luminescence, cytotoxicity control for P. falciparum antimalarial project, primary screen (AID 2303;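 active means inhibition above 50%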;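 further: 0% = DMSO wells and 100% = digitonin-killed cells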). The conditions noted are these: HepG2 viability, 24-48 h, at 10 µM, stronger effect = higher value.
For assay [3], the target named is L-lactate dehydrogenase (Plasmodium falciparum (isolate CDC / Honduras)) (UniProt Q27743). Briefly: PfLDH activity inhibition – cell lysate, 3D7 strain, counter-screen for P. falciparum growth inhibition project (AID 2304).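 Further: 0% = vehicle and 100% = reference inhibitor.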 The conditions noted are these: P. falciparum 3D7 crude extract, LDH APAD/NBT absorbance; at 2 µM; stronger effect = higher value. Background: A counterscreen serves to expose hits that act by an unwanted route or on another target.

A short description of assay [4]: inhibition of 3D7 malaria parasite growth – strain 3D7 (AID 2306).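 Further: 0% = DMSO wells and 100% = chloroquine plus artemisinin control wells.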 The conditions noted are these: P. falciparum 3D7 erythrocytic growth, LDH absorbance, 72 h; at 2 µM; stronger effect = higher value.
Assay [5] addresses Calcium-dependent protein kinase 1 (Plasmodium falciparum (isolate 3D7)) (UniProt P62344). Briefly: PfCDPK1 kinase inhibitors, biochemical, TCAMS library (AID 1159585; cut-off not given, nearly all actives have IC50 up to about 0.98 µM;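 further: inhibitors leave more ATP so luminescence rises with inhibition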). The conditions noted are these: recombinant PfCDPK1, Kinase-Glo ATP depletion luminescence.
Assay [6] deals with Plasmodium falciparum protein kinase 6 (PK6, PF3D7_1337100) (UniProt Q8IDW1). Briefly: PfPK6 kinase inhibitors, biochemical, TCAMS library (AID 1159586). The conditions noted are these: recombinant PfPK6, Kinase-Glo ATP depletion luminescence. For orientation: Kinase-Glo measures the ATP left after a reaction by luminescence.
Assay [7] deals with Protein kinase 7 (PK7), Plasmodium falciparum 3D7 (PF3D7_0213400) (UniProt Q7YTF7). Briefly: inhibition of Plasmodium PK7 catalytic activity – biochemical, TCAMS antimalarial set, Kinase-Glo luminescence (AID 1159587). The conditions noted are these: recombinant PfPK7, Kinase-Glo ATP depletion luminescence.
Assay [8] has as its target Calcium-dependent protein kinase 4 (Plasmodium falciparum (isolate 3D7)) (UniProt Q8IBS5). The experiment in a line: PfCDPK4 kinase inhibitors, biochemical, TCAMS library (AID 1159588; cut-off not given, nearly all actives have IC50 up to about 0.91 µM). The conditions noted are these: recombinant PfCDPK4, Kinase-Glo ATP depletion luminescence.

Unmarked numbers belong to inactive results. For part of these data: Measured potencies and affinities stand elsewhere. Calls of active or inactive are those of the source. Unless noted, how the calls were made is not given here.

Chain of L-lactate dehydrogenase (Plasmodium falciparum (isolate CDC / Honduras)) (Q27743 whole entry, looked up): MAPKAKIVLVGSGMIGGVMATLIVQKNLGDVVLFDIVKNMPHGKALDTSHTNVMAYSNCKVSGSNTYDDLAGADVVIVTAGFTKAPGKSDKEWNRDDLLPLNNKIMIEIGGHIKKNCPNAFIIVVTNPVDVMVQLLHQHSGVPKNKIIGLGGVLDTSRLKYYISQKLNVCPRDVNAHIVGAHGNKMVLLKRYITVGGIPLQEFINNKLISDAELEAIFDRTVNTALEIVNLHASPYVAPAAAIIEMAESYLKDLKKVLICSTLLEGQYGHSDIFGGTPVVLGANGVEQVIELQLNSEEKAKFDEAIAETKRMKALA
Chain of Calcium-dependent protein kinase 4 (Plasmodium falciparum (isolate 3D7)) (Q8IBS5 whole entry, looked up): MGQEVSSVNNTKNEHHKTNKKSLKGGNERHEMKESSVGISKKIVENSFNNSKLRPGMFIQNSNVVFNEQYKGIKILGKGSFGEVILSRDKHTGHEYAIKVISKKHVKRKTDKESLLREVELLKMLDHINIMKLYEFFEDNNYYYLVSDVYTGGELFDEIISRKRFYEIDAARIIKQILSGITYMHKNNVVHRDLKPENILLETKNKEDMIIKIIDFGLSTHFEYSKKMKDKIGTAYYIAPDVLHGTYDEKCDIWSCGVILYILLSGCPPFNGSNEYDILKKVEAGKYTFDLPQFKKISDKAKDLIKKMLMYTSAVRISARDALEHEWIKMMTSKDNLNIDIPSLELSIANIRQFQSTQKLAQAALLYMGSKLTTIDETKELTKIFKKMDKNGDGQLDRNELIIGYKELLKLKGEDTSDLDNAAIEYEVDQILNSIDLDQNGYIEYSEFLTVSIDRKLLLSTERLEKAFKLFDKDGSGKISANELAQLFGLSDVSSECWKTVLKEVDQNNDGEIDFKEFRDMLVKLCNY
Chain of Plasmodium falciparum protein kinase 6 (PK6, PF3D7_1337100) (Q8IDW1 1-305): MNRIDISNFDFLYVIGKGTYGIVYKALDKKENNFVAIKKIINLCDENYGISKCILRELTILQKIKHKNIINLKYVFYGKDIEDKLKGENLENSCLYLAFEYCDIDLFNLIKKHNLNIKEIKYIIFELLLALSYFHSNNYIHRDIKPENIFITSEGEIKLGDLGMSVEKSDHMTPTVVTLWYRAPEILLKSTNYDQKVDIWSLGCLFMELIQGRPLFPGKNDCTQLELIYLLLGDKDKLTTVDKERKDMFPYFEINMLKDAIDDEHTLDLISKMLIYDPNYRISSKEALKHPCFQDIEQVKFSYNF
Chain of Calcium-dependent protein kinase 1 (Plasmodium falciparum (isolate 3D7)) (P62344 whole entry, looked up): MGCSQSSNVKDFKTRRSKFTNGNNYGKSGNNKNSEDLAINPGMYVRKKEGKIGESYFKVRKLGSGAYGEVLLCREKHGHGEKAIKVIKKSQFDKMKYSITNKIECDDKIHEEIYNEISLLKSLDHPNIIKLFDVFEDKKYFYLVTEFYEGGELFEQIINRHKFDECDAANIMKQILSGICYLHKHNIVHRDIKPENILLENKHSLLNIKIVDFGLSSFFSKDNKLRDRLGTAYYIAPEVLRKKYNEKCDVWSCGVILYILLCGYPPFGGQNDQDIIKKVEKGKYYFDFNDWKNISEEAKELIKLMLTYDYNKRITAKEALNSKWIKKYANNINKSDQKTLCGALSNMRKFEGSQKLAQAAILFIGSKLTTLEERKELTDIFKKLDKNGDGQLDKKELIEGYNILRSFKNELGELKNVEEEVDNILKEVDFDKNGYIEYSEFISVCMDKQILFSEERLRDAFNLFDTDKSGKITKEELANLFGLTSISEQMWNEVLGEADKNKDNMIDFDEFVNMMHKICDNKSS
Chain of Protein kinase 7 (PK7), Plasmodium falciparum 3D7 (PF3D7_0213400) (Q7YTF7 1-343): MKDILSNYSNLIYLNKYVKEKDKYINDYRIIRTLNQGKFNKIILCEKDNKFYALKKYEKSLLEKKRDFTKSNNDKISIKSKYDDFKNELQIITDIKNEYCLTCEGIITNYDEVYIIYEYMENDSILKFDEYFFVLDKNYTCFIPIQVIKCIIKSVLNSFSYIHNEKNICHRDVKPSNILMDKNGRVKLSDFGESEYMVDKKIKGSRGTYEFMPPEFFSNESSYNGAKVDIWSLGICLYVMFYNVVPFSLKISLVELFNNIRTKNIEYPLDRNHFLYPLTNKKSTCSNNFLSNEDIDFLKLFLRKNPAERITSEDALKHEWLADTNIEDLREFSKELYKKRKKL

With `CC1CN(Cc2csc(Nc3ccccc3)n2)CC(C)O1` (centres undefined), the growth inhibition was 81% (active) in assay [1] and 91% (active) in assay [4]. Further, the inhibition in assay [2] was 4%; in assay [3] it was 0%. The result in assay [5], in assay [6], in assay [7] and in assay [8] was inactive.
Consider `COc1cccc(NC(=O)Nc2c(-c3cccc(C(F)(F)F)c3)c(C(F)(F)F)nn2C)c1`, for which the growth inhibition was 30% in assay [1] and 93% (active) in assay [4]. Moreover, the inhibition is 2% in assay [2] and 7% in assay [3]. Further, the outcome in assay [5], in assay [6], in assay [7] and in assay [8] was inactive.
On to `FC(F)(F)c1ccc2nc(-c3ccc(-c4cccc(CNCCc5cccnc5)c4)s3)[nH]c2c1`, for which the growth inhibition in assay [1] is 98% (active); in assay [4] it was 101% (active). Moreover, the inhibition is 26% in assay [2] and -3% in assay [3]. The outcome in assay [5], in assay [6], in assay [7] and in assay [8] was inactive.
For the compound `COc1cccc(-c2cc3nc4c(c(NCCCn5ccnc5)n3n2)CCCC4)c1`, the growth inhibition in assay [1] was 66% (active); in assay [4] it was 100% (active). For the same compound, the inhibition was 10% in assay [2] and -2% in assay [3]. Moreover, the outcome in assay [5], in assay [6], in assay [7] and in assay [8] was inactive.
`CC1CCC(NCc2c(O)ccc3ccccc23)CC1` (centres undefined): the growth inhibition in assay [1] was 77% (active); in assay [4], 95% (active). Further, the inhibition was 13% in assay [2] and -1% in assay [3]. For the same compound, the result in assay [5], in assay [6], in assay [7] and in assay [8] was inactive.
Take `O=C(NC1CC1)c1ccc(N2CCOc3ccc(Cl)cc32)s1`: the figures for the growth inhibition in assay [1] and in assay [4] were 73% (active) and 94% (active), respectively. Besides, the results for the inhibition in assay [2] and in assay [3] were 8% and 5%, respectively. The result in assay [5], in assay [6], in assay [7] and in assay [8] was inactive.
Turning to `COc1cccc(C(=O)NCCc2cccc(Cl)c2)c1OCc1ccccc1`, the growth inhibition in assay [1] is -1%; in assay [4], 85% (active). In addition, the inhibition in assay [2] is -1%; in assay [3], 1%. The result in assay [5], in assay [6], in assay [7] and in assay [8] was inactive.
With `Fc1ccc2nc(-c3cccc(-c4cccc(CN5CCN(c6ccncc6)CC5)c4)c3)[nH]c2c1`, the growth inhibition in assay [1] is 99% (active); in assay [4], 102% (active). Further, the inhibition in assay [2] was 71% (active); in assay [3], 1%. For the same compound, the outcome in assay [5], in assay [6], in assay [7] and in assay [8] was inactive.
With `O=C(/C=C/c1ccc(Cl)c(Cl)c1)N1CCC(CCN2CCC(c3c[nH]c4cnccc34)CC2)CC1`, the growth inhibition in assay [1] is 100% (active); in assay [4] it was 101% (active). The values for the inhibition in assay [2] and in assay [3] were 93% (active) and -2%, respectively. The result in assay [5], in assay [6], in assay [7] and in assay [8] was inactive.
Turning to `CC(C)(C)c1ccc(CNCCOc2ccc(Nc3nnc(-c4ccc(-c5ncc[nH]5)cc4)o3)c3ccccc23)cc1`, the growth inhibition in assay [1] was 88% (active); in assay [4], 100% (active). The inhibition in assay [2] was 43%; in assay [3], 0%. Further, the result in assay [5], in assay [6], in assay [7] and in assay [8] was inactive.
For the compound `Cc1ccc(CN2CCCN(Cc3cccc(NC(=O)c4ccc(Cl)c(Cl)c4)c3)CC2)cc1`, the growth inhibition in assay [1] is 18%; in assay [4] it was 96% (active). In addition, the figures for the inhibition in assay [2] and in assay [3] were 32% and -1%, respectively. Further, the result in assay [5], in assay [6], in assay [7] and in assay [8] was inactive.
Regarding `CCOC(=O)c1[nH]c(-c2cccc(F)c2)nc1N`, the growth inhibition in assay [1] is 2%; in assay [4], 98% (active). Moreover, the inhibition in assay [2] was 0%; in assay [3], 9%. Moreover, the result in assay [5], in assay [6], in assay [7] and in assay [8] was inactive.
Regarding `CC1CCc2sc(-c3nnc(SC(C)C(=O)NC4CC4)o3)cc2C1` (centres undefined), the results for the growth inhibition in assay [1] and in assay [4] were 69% (active) and 83% (active), respectively. The inhibition in assay [2] is 5%; in assay [3] it was -4%. The result in assay [5], in assay [6], in assay [7] and in assay [8] was inactive.
Regarding `CC(C)(C)NC(=O)C(c1ccc(F)cc1)N(C(=O)c1ccc(CN2CCOCC2)o1)c1ccc(C2CCCCC2)cc1` (centres undefined), the growth inhibition was 68% (active) in assay [1] and 87% (active) in assay [4]. Besides, the inhibition is 0% in assay [2] and -12% in assay [3]. Further, the outcome in assay [5], in assay [6], in assay [7] and in assay [8] was inactive.
As for `O=C(Nc1ccc(OC2CCN(Cc3ccc(F)cc3)C2)cc1)c1ccco1` (centres undefined), the growth inhibition in assay [1] is 69% (active); in assay [4] it was 88% (active). The inhibition in assay [2] is -3%; in assay [3] it was -1%. Moreover, the result in assay [5], in assay [6], in assay [7] and in assay [8] was inactive.
Regarding `COc1ccc2cc(C(c3nnnn3CC3CCCO3)N3CCc4ccccc43)c(=O)[nH]c2c1` (centres undefined), the growth inhibition is 3% in assay [1] and 94% (active) in assay [4]. Moreover, the inhibition in assay [2] was -3%; in assay [3] it was -1%. The outcome in assay [5], in assay [6], in assay [7] and in assay [8] was inactive.
With `COc1ccc2nc3cc(Cl)ccc3c(NCCN(C)C)c2c1`, the values for the growth inhibition in assay [1] and in assay [4] were 100% (active) and 102% (active), respectively. In addition, the inhibition is 4% in assay [2] and -2% in assay [3]. Further, the outcome in assay [5], in assay [6], in assay [7] and in assay [8] was inactive.
On to `Cc1ccc2c(c1[N+](=O)[O-])N=NCC2Oc1ccccc1` (centres undefined), for which the figures for the growth inhibition in assay [1] and in assay [4] were 19% and 91% (active), respectively. For the same compound, the inhibition in assay [2] was 16%; in assay [3] it was -4%. In addition, the outcome in assay [5], in assay [6], in assay [7] and in assay [8] was inactive.

What is called inhibition is the drop in the measured response relative to a control, in per cent.
